A selection: hits, their analogues and other compounds. The true share with any hit is near 4.8%.
PfHsp90 set2 – growth inhibition of PfHsp90-expressing yeast, primary screen, antimalarial PfHsp90 inhibitor project, S. cerevisiae, BacTiter-Glo luminescence, single point, set 2; AID 504621, 2011; inhibition, % at 9.4 µM; hit rate 0.32% among 310,000; BacTiter-Glo ATP, 48 h; yeast lacking PDR1 and PDR3 efflux regulators;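 active = every replicate shows inhibition above about 80%, whatever the replicate mean, limit read from the data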;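 note: 0% = DMSO neutral controls and 100% = 20 µM radicicol positive controls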
tim23-1 inh – growth inhibitors of tim23-1 mutant yeast, primary screen, luminescence, uHTS; hit rate 1.3% among 330,000; AID 463212, 2010; inhibition, % at 20 µM; S. cerevisiae tim23-1 growth, BacTiter-Glo luminescence, 24 h;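 active = growth inhibition of the mutant yeast at or above 50%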;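 note: temperature-sensitive mutant grown at 25 °C; plate controls were DMSO-treated mutant yeast for no effect and medium wells lacking yeast for full effect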
NALP1 yeast inh – NALP1 inflammasome inhibitors in reconstituted yeast, colorimetric, S. cerevisiae, triplicate retest; hit rate 0.61% among 280,000; S. cerevisiae NALP1/ASC/caspase-1 growth, X-gal OD620, 72 h; inhibition, % at 10 µM; in the data active = inhibition mostly above about 24%, no sharp cut-off; inactive = mostly below about 32%
tim10-1 inh – growth inhibitors of tim10-1 mutant yeast, primary screen, luminescence, uHTS; inhibition, % at 20 µM; S. cerevisiae tim10-1 ts strain growth, BacTiter-Glo, 24 h; hit rate 2.2% among 330,000; AID 463190, 2010;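 active = inhibition of at least 40%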;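 note: mutant grown at 25 °C; 0% = DMSO wells with yeast and 100% = wells holding no yeast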
TIM10 inh – growth inhibitors of isogenic TIM10 control yeast, primary screen, counter-screen for tim10-1 yeast inhibitor project, luminescence, uHTS; S. cerevisiae TIM10 strain growth, BacTiter-Glo luminescence, 24 h; inhibition, % at 10 µM; hit rate 1.4% among 330,000;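 active = inhibition of 40% or more at the single tested concentration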;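 note: wild-type TIM10 isogenic control strain grown at permissive 25 °C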
SKKanGAS inh – S. pyogenes SKKanGAS growth inhibitors in kanamycin, primary screen, streptokinase expression inhibitor project, SKKanGAS strain, BacTiter-Glo luminescence; 6 h; inhibition, % at 7.5 µM; hit rate 1.3% among 300,000;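 active = mean replicate score, as percent of positive control median, at least 50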;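 note: strain carries kanamycin resistance gene driven by streptokinase promoter and grows in 40 µg/ml kanamycin; loss of luminescence reflects streptokinase promoter inhibition or plain growth inhibition; 0% = median of DMSO wells and 100% = positive control at its reference dose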
tim10-1 confirm – growth inhibitors of tim10-1 mutant yeast, confirmation, single concentration, luminescence, S. cerevisiae | shares compounds with tim10-1 inh | AID 463213, 2010 | inhibition, % at 20 µM | S. cerevisiae tim10-1 ts strain growth, BacTiter-Glo, 24 h | hit rate 56% among 7,400;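 active = inhibition of yeast growth at or above a set limit in either of two repeat tests at 20 µM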;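 note: tim10-1 mutant grown at permissive 25 °C to find synthetic lethal compounds; 0% = DMSO yeast wells and 100% = medium wells without yeast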
Active calls of the source: *; . = no result given.

SMILES	PfHsp90 set2	tim23-1 inh	NALP1 yeast inh	tim10-1 inh	TIM10 inh	SKKanGAS inh	tim10-1 confirm
CCOc1ccccc1-c1nn2c(Cc3ccccc3)nnc2s1	.	34.7	3.7	41.0*	38.1	-3.8	6.0
COc1ccc(NC(=O)c2cn(CCC#N)nc2-c2cccs2)cc1	-20.0	28.3	.	41.4*	36.0	-8.8	25.1
Fc1ccc(CNC(=S)Nc2cccc(C(F)(F)F)c2)cc1	-8.4	30.5	7.0	51.5*	39.8	4.8	43.0*
O=C(c1ccc2c(c1)N(Cc1ccccc1)CCS2)N1CCCCC1	-4.7	36.5	18.6	43.2*	19.1	-9.1	26.2
COc1ccc2[nH]c(C(=O)O)c(NS(=O)(=O)c3ccc(C)cc3C)c2c1	-0.2	1.1	15.8	1.3	10.8	-6.5	.
O=S(=O)(/N=C(/Nc1ccc(F)cc1F)c1ccccc1)c1ccccc1	15.0	20.9	-6.1	11.4	23.5	-5.6	.
N#C/C(=C\c1cccn1-c1ccccc1)C(=O)NC1CCCCC1	12.3	38.4	.	34.4	30.4	-1.1	.
Cc1[nH]n(-c2ccccc2)c(=O)c1C(c1ccccc1[N+](=O)[O-])C(C#N)C#N (stereo not given)	-10.3	42.7	-11.0	44.5*	31.0	13.6	32.8*
Cc1ccc2c(c1)C1CN(C)CCC1N2C(=O)c1ccc(Cl)c(S(=O)(=O)N2CCOCC2)c1 (stereo not given)	1.0	15.5	22.0	11.9	13.8	6.9	.
Clc1cccc(/C=N\Nc2nccs2)c1	-47.8	47.0	-10.8	47.6*	37.2	18.8	12.3
COc1ccccc1N/C(=N/S(=O)(=O)c1ccc(C)cc1)c1ccccc1	3.0	26.5	16.7	31.0	28.0	-1.6	.
S=C(NCCc1cccc(Cl)c1)NC1CCCCC1	-21.1	38.2	1.4	40.2*	27.5	23.8	25.4
CC(=C/c1ccccc1)/C=N/n1c(-c2ccncc2)n[nH]c1=S	14.5	45.1	-37.9	40.4*	39.9	30.3	38.0*
COc1ccc(C(=O)Nc2ccc(Cl)cc2C(=O)NCc2ccco2)cc1OC	-19.5	29.9	0.7	42.7*	16.4	16.1	15.2
CC(=O)c1ccc(NC(=O)CSc2nc(=O)n3cccc(C)c3n2)cc1	-23.5	19.3	.	-5.6	-3.4	-10.7	.
Cc1cc(Cl)ccc1NC(=O)CCC(=O)N/N=C/c1cc([N+](=O)[O-])ccc1O	4.0	-18.0	14.2	2.4	-14.4	7.3	.
Clc1cnc(N/N=C/c2cccs2)c(Cl)c1	4.0	-4.6	37.4	-3.8	-13.6	-2.3	.
O=C(CC1SCCNC1=O)Nc1cccc([N+](=O)[O-])c1 (stereo not given)	4.4	10.3	-27.1	-13.1	-16.0	0.5	.
C/C(=N\N1CCN(C2c3ccccc3-c3ccccc32)CC1)c1ccco1	2.6	18.6	19.2	40.9*	1.9	4.0	14.6
O=C(c1ccc(Cl)c([N+](=O)[O-])c1)N1CCN(c2ccccn2)CC1	8.6	1.0	30.9	10.5	-31.7	8.0	.
Cc1ccc(C)c(-c2cc(C(=O)NNC(=S)NCC(C)C)c3ccccc3n2)c1	-69.1	26.4	11.0	47.0*	18.2	22.5	31.4
Cc1nn(-c2ccc(F)cc2)c(Cl)c1/C=N/NC(=O)c1cccs1	-5.0	2.8	29.1	4.8	8.3	-1.2	.
Cc1ccc(OCC(=O)N2CCCCCC2)c(C)c1	7.6	11.8	7.8	21.1	-19.8	3.2	.
O=C(O)c1ccc(CSc2nc3ccc(N4C(=O)C5C6C=CC(C6)C5C4=O)cc3s2)cc1 (stereo not given)	-1.9	23.6	16.7	52.4*	22.2	20.3	29.1
O=C(CN1CCN(S(=O)(=O)c2ccccc2)CC1)Nc1ccc([N+](=O)[O-])cc1	-1.2	25.2	28.4	47.4*	12.6	0.6	31.5*
SMILES	PfHsp90 set2	tim23-1 inh	NALP1 yeast inh	tim10-1 inh	TIM10 inh	SKKanGAS inh	tim10-1 confirm
Cc1cc(C)nc(OC(=O)c2c(Cl)cc(Cl)cc2Cl)n1	14.5	35.8	1.8	44.3*	22.2	-15.4	33.4*
COc1cc(C)nc(N(C)S(=O)(=O)c2ccccc2Cl)n1	-23.3	22.9	8.9	42.6*	25.5	4.3	25.8
O=C(c1ccc(S(=O)(=O)Cc2ccccc2Cl)c([N+](=O)[O-])c1)N1CCN(c2ccccn2)CC1	5.9	43.7	5.9	52.2*	39.1	-2.5	38.6*
Nc1nc(-c2cccnc2)nc2sc3c(c12)CCCC3	16.5	38.8	-4.9	51.7*	31.2	6.3	33.2*
O=C(CSc1n[nH]c(=O)n1C1CC1)Nc1ccc(F)c(Cl)c1	11.0	-11.4	.	-11.7	-9.9	.	.
CCOC(=O)c1ccc(NC(=S)N(Cc2cccnc2)Cc2ccco2)cc1	2.2	-466.8	2.2	-3.4	7.9	-1.8	.
Cc1ccc(NC(=O)c2cc(-c3ccccc3)nn2-c2ccccc2)cc1	10.8	21.1	.	44.6*	32.5	21.8	31.5*
CCCCOC(=O)c1ccc(NC(=O)COC(=O)CSc2nc(C)cc(C)n2)cc1	-13.0	31.9	22.4	45.7*	0.4	-3.7	29.9
CC(C)c1ccc(NC2=CC(=O)CC(C)(C)C2)cc1	-18.1	37.9	17.7	40.6*	16.6	-2.2	14.9
CSC1=C(C#N)C(c2ccc(Cl)cc2)C2=C(CC(C)(C)CC2=O)N1 (stereo not given)	-14.0	8.3	-19.8	1.0	-0.8	7.7	.
COC(=O)Cc1[nH]c(Cl)nc1C(N)=O	.	9.3	23.1	-11.1	3.0	-1.8	.
O=C(C1CCC1)N1CCCc2cc(S(=O)(=O)N3CCN(c4ccccc4)CC3)ccc21	-3.2	43.7	8.4	45.9*	13.5	4.6	34.5*
Cc1ccc2cc(CN(CC3CCCO3)C(=O)NC3CCCCC3)c(=O)[nH]c2c1C (stereo not given)	-49.9	26.9	2.6	19.9	26.7	-5.7	.
COc1ccc(C2C(C#N)=C(N)N(c3ccccc3C#N)C3=C2C(=O)CCC3)cc1CN1CCCC1 (stereo not given)	2.9	0.0	22.4	-8.7	-3.9	-16.1	.
N#CCCN(C(=O)CN1C(=O)NC2(CCCC2)C1=O)c1ccccc1F	12.0	2.2	1.0	7.5	-8.6	3.2	.
C=CCc1c(C)nc(-c2ccccc2)nc1N/N=C/c1ccccc1	11.7	35.7	7.4	45.8*	33.4	-2.7	31.8*
COc1ccccc1N/C(=N/S(=O)(=O)c1ccc(Cl)cc1)c1ccccc1	-8.6	36.8	31.0	40.6*	26.3	-1.9	27.6
CCN(Cc1ccccc1)S(=O)(=O)c1ccc(C(=O)N(CCCN(C)C)c2nc3c(C)c(C)ccc3s2)cc1	14.3	28.2	.	46.1*	5.4	26.9	-1.8
COc1ccc(NC(=S)Nc2ccc(C)c(Cl)c2)cc1OC	-12.5	22.2	16.4	-23.5	-41.5	7.6	.
COc1ccc(C2=NOC(C(=O)NCc3ccccn3)C2)cc1OC (stereo not given)	.	6.0	2.0	14.7	10.9	3.3	.
Cc1ccc(OCc2cc(C(=O)N3CCC(Oc4cccnc4)CC3)no2)cc1C	14.1	27.7	21.8	35.7	29.9	-14.9	.

From PubChem BioAssay
